Results published in PubChem BioAssay (Tox21).
Results filed as inconclusive are left out. Calls of active or inactive are those of the source. Unless noted, the call rests on the fitted dose curve; in most records, active means well fitted curve in the direction sought with a large enough effect in the repeat runs; inconclusive means weak or mixed curves; inactive means no such curve, though single readings can be large; an effect the other way counts as inactive or inconclusive.

Legend:
[1] = qHTS assay to identify small molecule agonists of the constitutive androstane receptor (CAR) signaling pathway - cell viability counter screen (AID 1224836); further: series mostly up to about 92 µM; nearly all actives have a fitted effect of over 45% in size
Procedure, shortened: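 Counter screen multiplexed with the CAR reporter readout: HepG2 cells co-transfected with hCAR and the CYP2B6-2.2kb construct receive a 15-concentration compound series and 0.75 uM PK11195 (final), then CellTiter-Fluor fluorescence is read after 23 h.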

[2] = qHTS assay to identify small molecule antagonists of the constitutive androstane receptor (CAR) signaling pathway - cell viability counter screen (AID 1224837); further: series mostly up to about 92 µM; nearly all actives have a fitted effect of over 45% in size
Procedure, shortened: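 Using CellTiter-Fluor, viability is scored in HepG2 cells stably carrying hCAR and a 2.2kb CYP2B6 reporter after 23 hr compound exposure across 15 concentrations, with CITCO present at 50 nM.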

[3] = target: Nuclear receptor subfamily 1 group I member 3 (Homo sapiens) (UniProt Q14994); experiment: qHTS assay to identify small molecule antagonists of the constitutive androstane receptor (CAR) signaling pathway (AID 1224838);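 further: HepG2 cells stably expressing hCAR with CYP2B6 luciferase reporter stimulated by CITCO; nearly all actives have a fitted effect of over 40% in size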
Procedure, shortened: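 Reporter luminescence was quantified after 24 h exposure of hCAR/CYP2B6-2.2kb double-stable HepG2 cells to compounds at 15 concentrations in the presence of 50 nM CITCO final.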

[4] = target: Nuclear receptor subfamily 1 group I member 3 (Homo sapiens) (UniProt Q14994); experiment: qHTS assay to identify small molecule agonists of the constitutive androstane receptor (CAR) signaling pathway (AID 1224839); further: nearly all actives have a fitted effect of over 15% in size; further: potency means the concentration at half of the fitted maximal effect; on activation: series mostly up to about 92 µM
Procedure, shortened: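 A 15-concentration quantitative screen uses HepG2 cells co-transfected stably with human CAR and CYP2B6-2.2kb reporter. Treatment lasts 24 h with 0.75 uM PK11195 final present; ONE-Glo luminescence is the signal.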

[5] = qHTS assay to identify small molecule antagonists of the estrogen related receptor signaling pathway with the pleiotropic PPARgamma coactivator (PGC) from Tox21 10K library - cell viability counter screen (AID 1224840; active means well fitted cell-killing curve with a large enough effect in the repeat runs, not every such curve was filed as active; further: nearly all actives have a fitted effect of over 40% in size; further: potency means the concentration at half of the fitted maximal effect)
Procedure, shortened: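 Here the PGC/ERR cells serve as a cytotoxicity control: they are exposed to compounds for 17.5 hours at 37 C, and live-cell signal is quantified using CellTiter-Fluor fluorescence.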

[6] = qHTS assay to identify small molecule agonists of the hypoxia (HIF-1) signaling pathway - cell viability counter screen (AID 1224844; calls by dose curve; further: nearly all actives have a fitted effect of over 50% in size; further: potency means the concentration at half of the fitted maximal effect)
Procedure, shortened: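 Multiplexed with the HRE beta-lactamase assay, this viability read used CellTiter-Glo luminescence (30 min, RT) on HRE-bla ME-180 cells treated 17 hrs with compounds in 0.5% dialyzed FBS medium.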

[7] = target: Luciferin 4-monooxygenase (Photinus pyralis) (UniProt P08659); experiment: qHTS assay to identify small molecule inhibitors of firefly luciferase (AID 1224835); further: nearly all actives have a fitted effect of over 25% in size; further: potency means the concentration at half of the fitted maximal effect
Procedure, shortened: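 Inhibition of purified Photinus luciferase is measured by luminescence. Substrate levels (D-luciferin, ATP) sit at their KM values. Each compound is tested in a concentration series.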

[8] = qHTS assay to identify small molecule antagonists of the estrogen related receptor signaling pathway with the pleiotropic PPARgamma coactivator (PGC) from Tox21 10K library (AID 1224841; call rule not given here; further: actives are mostly falling curves and most rising ones were filed inactive; nearly all actives have a fitted effect of over 50% in size; further: potency means the concentration at half of the fitted maximal effect; on activity, negative = inhibition: series mostly up to about 92 µM)
Procedure, shortened: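 Each well held 2,000 PGC/ERR cells, pre-incubated six hours (37 C, 5% CO2). Test substances in DMSO were added by pin tool and left for 18 h at 37 C before luciferase detection by One-Glo.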

[9] = qHTS assay to identify small molecule agonists of the estrogen related receptor signaling pathway with the pleiotropic PPARgamma coactivator (PGC) from Tox21 10K library (AID 1224842); further: nearly all actives have a fitted effect of over 15% in size
Procedure, shortened: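 Luminescence from One-Glo (30 min, room temperature) measured after PGC/ERR cells had 18 h at 37 C with pinned compound (23 nL in DMSO). Cells had been seeded at 2,000 per well and pre-incubated 6 h.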

[10] = target: Thyrotropin receptor (Homo sapiens) (UniProt P16473); experiment: qHTS assay to identify small molecule agonists of the thyroid stimulating hormone receptor (TSHR) signaling pathway (AID 1224843; calls by dose curve; further: nearly all actives have a fitted effect of over 45% in size; further: potency means the concentration at half of the fitted maximal effect)
Procedure, shortened: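 Screening of the Tox21 10K collection used HEK293 cells engineered with TSHR at 800 cells per well. After a 30-min room-temperature compound exposure, HTRF cAMP reagents were added and fluorescence recorded 1 h later.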
On the % scale 0 is the no-effect control and ±100 the full control effect.

Chain of Nuclear receptor subfamily 1 group I member 3 (Homo sapiens) (Q14994 whole entry, looked up): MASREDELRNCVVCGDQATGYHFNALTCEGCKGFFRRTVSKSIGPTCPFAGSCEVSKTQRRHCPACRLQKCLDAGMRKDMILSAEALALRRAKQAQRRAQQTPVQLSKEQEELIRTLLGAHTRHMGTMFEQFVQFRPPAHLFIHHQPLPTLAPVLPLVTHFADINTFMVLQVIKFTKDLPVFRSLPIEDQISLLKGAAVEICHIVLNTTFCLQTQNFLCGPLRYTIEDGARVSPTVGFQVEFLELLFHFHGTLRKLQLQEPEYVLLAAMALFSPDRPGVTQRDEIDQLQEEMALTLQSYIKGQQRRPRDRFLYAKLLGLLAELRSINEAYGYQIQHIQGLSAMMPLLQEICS
Chain of Luciferin 4-monooxygenase (Photinus pyralis) (P08659 whole entry, looked up): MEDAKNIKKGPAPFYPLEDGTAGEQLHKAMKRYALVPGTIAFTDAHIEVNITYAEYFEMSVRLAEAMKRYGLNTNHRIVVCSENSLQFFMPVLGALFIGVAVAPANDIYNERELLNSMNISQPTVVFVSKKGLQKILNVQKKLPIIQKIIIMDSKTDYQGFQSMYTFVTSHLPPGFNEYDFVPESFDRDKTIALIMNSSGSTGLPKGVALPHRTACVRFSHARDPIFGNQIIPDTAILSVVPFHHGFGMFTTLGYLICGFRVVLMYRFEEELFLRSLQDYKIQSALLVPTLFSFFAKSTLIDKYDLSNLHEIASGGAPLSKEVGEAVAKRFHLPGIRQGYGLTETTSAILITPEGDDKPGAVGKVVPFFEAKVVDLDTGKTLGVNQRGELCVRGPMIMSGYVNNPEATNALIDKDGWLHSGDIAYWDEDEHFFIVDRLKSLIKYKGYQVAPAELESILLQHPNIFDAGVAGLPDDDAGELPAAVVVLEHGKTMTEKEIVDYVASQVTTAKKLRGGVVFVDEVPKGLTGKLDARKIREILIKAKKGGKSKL
Chain of Thyrotropin receptor (Homo sapiens) (P16473 whole entry, looked up): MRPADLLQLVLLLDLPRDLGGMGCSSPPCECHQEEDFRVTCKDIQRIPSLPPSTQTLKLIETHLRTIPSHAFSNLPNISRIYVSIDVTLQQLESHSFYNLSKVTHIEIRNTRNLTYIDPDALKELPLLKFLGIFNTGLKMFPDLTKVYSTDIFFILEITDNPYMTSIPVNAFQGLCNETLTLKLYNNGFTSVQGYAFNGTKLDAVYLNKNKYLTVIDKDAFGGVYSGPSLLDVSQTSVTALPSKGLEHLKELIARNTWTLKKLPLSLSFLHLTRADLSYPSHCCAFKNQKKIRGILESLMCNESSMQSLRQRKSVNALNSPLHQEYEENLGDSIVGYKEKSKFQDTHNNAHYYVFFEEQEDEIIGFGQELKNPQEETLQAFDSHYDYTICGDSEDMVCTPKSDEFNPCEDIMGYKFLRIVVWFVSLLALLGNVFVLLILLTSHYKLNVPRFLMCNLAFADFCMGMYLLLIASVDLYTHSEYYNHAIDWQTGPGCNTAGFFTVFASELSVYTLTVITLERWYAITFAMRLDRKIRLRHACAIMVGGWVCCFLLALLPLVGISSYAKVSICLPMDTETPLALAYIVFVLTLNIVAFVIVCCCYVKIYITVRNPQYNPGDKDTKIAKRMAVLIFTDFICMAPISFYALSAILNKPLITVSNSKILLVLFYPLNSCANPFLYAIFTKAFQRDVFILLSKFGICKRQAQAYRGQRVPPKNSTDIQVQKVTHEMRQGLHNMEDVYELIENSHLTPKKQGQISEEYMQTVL

CNC(=O)CN(CCN(CCN(CC(=O)[O-])CC(=O)NC)CC(=O)[O-])CC(=O)[O-].O.[Gd+3]
inactive: Potency [1] | Potency [2] | Potency [3] | Potency [4] | Potency [5] | Potency [6]

O=[N+]([O-])c1cccc(S(=O)(=O)O)c1
inactive: Potency [7] | Potency [4] | Potency [9] | Potency [6]
active: Potency [8] 55.3 µM

COc1cc(Cl)ccc1Oc1ccc(Cl)cc1Cl
inactive: Potency [1] | Potency [2] | Potency [3] | Potency [5] | Potency [8] | Potency [10] | Potency [6]
active: Potency [4] 29.8 µM

O=S(c1cc(Cl)cc(Cl)c1O)c1cc(Cl)cc(Cl)c1O
inactive: Potency [1] | Potency [2] | Potency [3] | Potency [4] | Potency [5] | Potency [8] | Potency [9] | Potency [10]

CCNc1cc(O)ccc1C
inactive: Potency [1] | Potency [2] | Potency [3] | Potency [5] | Potency [8] | Potency [9] | Potency [6]

O[C@@H](COc1cccc2ncccc12)CN1CCN(C2c3ccccc3[C@@H]3[C@H](c4ccccc42)C3(F)F)CC1 (stereo partly drawn)
active: Potency [10] 11.9 µM
inactive: Potency [7] | Potency [4] | Potency [6]

CCO[C@H](Cc1ccc(OCCc2ccc(OS(C)(=O)=O)cc2)cc1)C(=O)O
inactive: Potency [1] | Potency [2] | Potency [3] | Potency [5] | Potency [6]

CCCNCC(O)COc1ccccc1C(=O)CCc1ccccc1 (stereo not drawn)
inactive: Potency [1] | Potency [2] | Potency [3] | Potency [4] | Potency [5] | Potency [10] | Potency [6]

CCC(CC)Nc1ccc(C)c(C)c1
inactive: Potency [1] | Potency [2] | Potency [3] | Potency [4] | Potency [5]

Nc1ncn([C@H]2C[C@H](O)[C@@H](CO)O2)c(=O)n1
inactive: Potency [1] | Potency [2] | Potency [3] | Potency [4] | Potency [5] | Potency [6]

CCCCCCOC(=O)NC(=N)c1ccc(NCc2nc3cc(C(=O)N(CCC(=O)OCC)c4ccccn4)ccc3n2C)cc1
active: Potency [5] 29.8 µM | Potency [8] 16.8 µM | Potency [6] 23.9 µM
inactive: Potency [1] | Potency [2] | Potency [3] | Potency [4] | Potency [9] | Potency [10]

O=C1[C@H]2CCCC[C@H]2C(=O)N1CCCCN1CCN(c2nsc3ccccc23)CC1
inactive: Potency [1] | Potency [2] | Potency [3] | Potency [4] | Potency [9] | Potency [10] | Potency [6]

CN(C)c1ccc(/C=C/c2ccc([N+](=O)[O-])cc2)cc1
inactive: viability change, negative = cytotoxic [1] 5.96% [at 8.39 µM] | activity change, negative = cytotoxicity [2] 11.7% [at 8.39 µM] | activity, negative = inhibition [3] 47.3% [at 8.39 µM] | activation [10] -1.26% [at 8.39 µM] | activity change, negative = cytotoxicity [6] -6.06% [at 6.97 µM]
active: Potency [4] 0.872 µM

Nc1cc(C(=O)O)c(O)c(S(=O)(=O)O)c1
inactive: Potency [1] | Potency [2] | Potency [3] | Potency [4] | Potency [5] | Potency [8] | Potency [9] | Potency [10] | Potency [6]

CCCCCCc1ccc(-c2ccc(C#N)cc2)cc1
inactive: Potency [1] | Potency [2] | Potency [3] | Potency [5] | Potency [8] | Potency [9] | Potency [10] | Potency [6]

Cc1cc(N)c2cc(NC(=O)Nc3ccc4nc(C)cc(N)c4c3)ccc2n1
inactive: Potency [1] | Potency [2] | Potency [3] | Potency [4] | Potency [5]

CC1CCC(=O)C1=O (stereo not drawn)
inactive: Potency [1] | Potency [2] | Potency [3] | Potency [5] | Potency [10] | Potency [6]

Cc1cc(C(=O)O)ccc1[N+](=O)[O-]
inactive: Potency [7] | Potency [5] | Potency [10] | Potency [6]

Nc1ccc([N+](=O)[O-])c(C(F)(F)F)c1
inactive: Potency [1] | Potency [2] | Potency [3] | Potency [5] | Potency [8] | Potency [9] | Potency [10] | Potency [6]

O=C(NCCO[N+](=O)[O-])c1cccnc1
inactive: Potency [1] | Potency [2] | Potency [3] | Potency [4] | Potency [5] | Potency [10] | Potency [6]

CCN(CC)CCOC(=O)C(Cc1cccc2ccccc12)CC1CCCO1 (stereo not drawn)
inactive: Potency [1] | Potency [2] | Potency [3] | Potency [4] | Potency [5] | Potency [10] | Potency [6]

CCO[Si](CCCCl)(OCC)OCC
inactive: Potency [1] | Potency [2] | Potency [3] | Potency [5] | Potency [10] | Potency [6]

S=C([S-])NCCNC(=S)[S-].[Mn+2]
inactive: Potency [5] | Potency [10] | Potency [6]
active: Potency [7] 12.6 µM

CCCCNc1ccc(C(=O)OCCOCCOCCOCCOCCOCCOCCOCCOCCOC)cc1
inactive: Potency [1] | Potency [2] | Potency [3] | Potency [4] | Potency [5] | Potency [8] | Potency [9] | Potency [10] | Potency [6]

CC1(c2ccccc2)OC(C(=O)O)=CC1=O (stereo not drawn)
inactive: Potency [1] | Potency [2] | Potency [3] | Potency [4] | Potency [5] | Potency [10] | Potency [6]

Brc1c2ccccc2cc2ccccc12
inactive: Potency [1] | Potency [2] | Potency [3] | Potency [5] | Potency [10] | Potency [6]
active: Potency [4] 55 µM

CCCCCCCCCCCCCCOS(=O)(=O)O
active: Potency [6] 54.9 µM
inactive: Potency [1] | Potency [2] | Potency [3] | Potency [4] | Potency [5] | Potency [8] | Potency [9]
